Sampled rows, rich in hits. Any-hit rate of the full collection: about 2.6%.
TWEAK Fn14 block – TWEAK-Fn14 signaling inhibition; inhibition, % at 10 µM; AID 1159606; TWEAK-stimulated Fn14 reporter cells, luciferase luminescence, 8 h; 360,000 compounds, 2% hits; in the data active = inhibition above about 50%
TROY signal inh – TROY signaling inhibition; Q293 LMP1-TROYcd NF-kB luciferase reporter, 4 h; inhibition, % at 10 µM; 360,000 compounds, 0.98% hits; AID 1347056;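 active = compounds whose plate-normalised and pattern-corrected inhibition of the luciferase reporter signal at the single screening dose is 50% or more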
KKLEB cytotox – counter-screen for CF NF-kB inhibitors: cytotoxicity | AID 602141 | activity change (cytotoxicity), % at 5 µM | KKLEB CF airway cells viability, ATPlite luminescence, overnight; active compounds read low; cells stimulated with P. aeruginosa culture filtrate | 360,000 compounds, 0.36% hits;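 active = corrected activity change at or below -50% at 5 µM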
EWS-Fli block – blocks EWS/Fli oncoprotein-driven transcription | A673 NR0B1-luciferase reporter, viability-normalised | inhibition, % at 12.6 µM | 350,000 compounds, 0.67% hits | AID 651661;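 active = mean inhibition of at least 50% after viability correction, with every replicate also passing that limit; inconclusive = mean reaches 50% but only one of two replicates passes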;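 also: firefly luciferase signal divided by Alamar Blue viability fluorescence both relative to DMSO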
CF NFkB block – blocks PAF-induced NF-kB reporter in cystic fibrosis cells; KKLEB NF-kB-GFP reporter, GFP fluorescence overnight; inhibition, % at 5 µM; 360,000 compounds, 0.86% hits; AID 588850;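 active = at least 50% inhibition at 5 µM, scaled per plate between neutral and stimulator controls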;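 also: PAF is a Pseudomonas aeruginosa culture filtrate used as stimulus; plate controls were PAF-stimulated DMSO wells for no effect and unstimulated DMSO wells for full effect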
LGR2 antag – Drosophila LGR2 receptor signaling inhibition; HEK293 LGR2, CRE-luciferase, bursicon-stimulated, 4 h; inhibition, % at 9.99 µM; 380,000 compounds, 0.35% hits;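 active = drop in luminescence signal, shown as inhibition above about 50% in the replicate tests, limit read from the data, passing the limit was not always enough; inconclusive = probably only some replicates passing the limit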;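 also: agonist challenge used bursicon conditioned medium at about half maximal strength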
* hit, by the source's call; ? = inconclusive; nt = no result shown.

SMILES	TWEAK Fn14 block	TROY signal inh	KKLEB cytotox	EWS-Fli block	CF NFkB block	LGR2 antag
COCCC(=O)N1CCCC(CNS(=O)(=O)c2ccc(OC)cc2)C1 (stereo not given)	-3	1	6	0	4	-3
COc1ccc(/C=N/NS(=O)(=O)c2ccc(C)cc2)cc1OC(=O)c1ccccc1	14	2	9	nt	-7	nt
COc1ccccc1S(=O)(=O)N[C@H]1CC[C@H](CC(=O)N2CCOCC2)O[C@H]1CO	nt	nt	nt	3	nt	-10
COc1cccc(C(=O)Oc2ccc(/C=N/Nc3ccc(C(=O)O)cc3)cc2OC)c1	60*	-5	-12	-88	-2	15
Cc1cccc(NC(=O)Nc2ccc3c(c2)C(=O)N(C)[C@H]2CC[C@@H](CC(=O)O)O[C@@H]2CO3)c1	nt	nt	nt	-7	nt	0
C[C@@H]1CN([C@H](C)CO)C(=O)c2cc(C#CC3(O)CCCC3)cnc2O[C@H]1CN(C)C(=O)CC1CC1	nt	nt	nt	-8	nt	-13
Cc1ccc(S(=O)(=O)NCC[C@@H]2CC[C@@H](NS(=O)(=O)c3ccccc3Cl)[C@H](CO)O2)cc1	nt	nt	nt	-4	nt	4
O=C(C[C@@H]1C=C[C@H](NC(=O)CN2CCOCC2)[C@H](CO)O1)NCCc1ccncc1	nt	nt	nt	-5	nt	-2
CC1(C(=O)NCc2ccco2)Cc2c(-c3ccc(C(N)=O)cc3)ccnc2O1 (stereo not given)	23	1	-12	47	11	19
CN1C(=O)c2cc(NC(=O)Nc3cccc(Cl)c3)ccc2OC[C@@H]2O[C@H](CC(=O)NCCc3ccncc3)CC[C@@H]21	nt	nt	nt	-5	nt	8
COc1ccc2nnc(-c3ccc(C(F)(F)F)cc3)n2n1	61*	-12	-16	17	2	-1
Cc1ccc(C(=O)CC2(O)C(=O)N(CCc3ccccc3)c3ccc(Br)cc32)o1 (stereo not given)	13	12	6	nt	3	nt
CS(=O)(=O)c1nc(-c2ccccc2)cc(C(F)(F)F)n1	47	53*	-73*	nt	95*	nt
COc1cccc(-c2csc3ncnc(Sc4nnnn4C)c23)c1	75*	38	-12	19	47	46
Cc1cc(Nc2cccc([N+](=O)[O-])c2)n2c(nc3ccccc32)c1C#N	77*	26	-38	nt	35	32
CC(C)(C)c1cc(/C=C2\NC(=O)NC2=O)cc(C(C)(C)C)c1O	6	3	-10	3	21	28
O=C(Nc1ccc(C(F)(F)F)cc1)N1C[C@@H]2N[C@H](C1)C2c1ccc(-c2cccnc2)cc1 (stereo not given in full)	nt	nt	nt	-24	nt	-5
CS(=O)(=O)Nc1ccc2c(c1)[C@@H]1C[C@@H](CC(=O)NCc3ccc(Oc4ccccc4)cc3)O[C@H](CO)[C@@H]1O2	nt	nt	nt	53*	nt	-12
CCOc1ccc(/C=N/NC(=O)c2[nH]ncc2Br)c(O)c1	76*	24	1	-56	17	?
O=C(Nc1ccc(N2CCCCC2)c(S(=O)(=O)Nc2ccccc2Cl)c1)c1cccnc1	33	30	16	-7	-36	1
Cc1noc(C)c1NC(=O)N[C@@H]1C=C[C@@H](CC(=O)N2CCN(C)CC2)O[C@H]1CO	nt	nt	nt	-2	nt	16
O=C(c1cc(-c2ccc3c(c2)OCO3)on1)N1CCCCC1	78*	48	-13	48	17	49
Cn1c(N=Nc2ccccc2)nc2ccccc21	79*	40	-53*	17	-21	nt
CC1CCC(NC(=O)c2ccc3c(c2)OCO3)CC1 (stereo not given)	54*	0	4	nt	0	12
O=C(c1cc(C2CC2)nc2ccccc12)N1N=C(C(F)F)CC1(O)C(F)F (stereo not given)	81*	-4	4	nt	4	nt
SMILES	TWEAK Fn14 block	TROY signal inh	KKLEB cytotox	EWS-Fli block	CF NFkB block	LGR2 antag
CC(Oc1ccc(Cl)cc1Cl)C(=O)N(Cc1ccco1)C1CCS(=O)(=O)C1 (stereo not given)	83*	nt	-11	nt	17	nt
CN(Cc1ccccc1)c1cc2c(c3c1ccn3C)C1CCC2O1 (stereo not given)	3	7	0	2	7	-9
N#C/C(=C\c1ccc(Sc2ccccc2)o1)c1nc2ccccc2[nH]1	-6	-11	-20	-63	4	-68
Cc1ccc2cc(C)c3nnc(SCC(=O)NCc4ccco4)n3c2c1	52*	-13	21	-9	-8	7
CC(C)(C)C(=O)OCc1nc(-c2ccc(C(F)(F)F)cc2)cs1	-24	73*	10	-39	-5	-13
COc1ccc(C2=Nn3c(nnc3-c3ccccc3OC)SC2)cc1OC	-12	44	-32	nt	53*	nt
CCN(CC)Cc1c(O)ccc2c1O/C(=C\C=C\c1ccccc1)C2=O	63*	-9	4	77*	22	6
COCCCn1c(SCC(=O)Nc2ccc3c(c2)OCCO3)nnc1-c1ccoc1C	64*	16	7	nt	0	nt
COc1ccc2c3c([nH]c2c1)[C@H](CO)N(Cc1ccccc1)CC31CCN(S(C)(=O)=O)CC1	nt	nt	nt	-9	nt	2
O=C1/C(=C\c2ccc([N+](=O)[O-])cc2)CCc2ccccc21	86*	55*	-50	28	3	-1
Cc1ccc(NS(=O)(=O)c2ccc(Cl)s2)nc1	11	-12	1	-5	3	-5
CCOc1ccc(N2C(=O)CC(NCCc3ccc(S(N)(=O)=O)cc3)C2=O)cc1 (stereo not given)	108*	nt	4	nt	2	nt
COc1cccc(/C=C2\Oc3ccc(O)cc3C2=O)c1O	-29	-6	3	-4	-6	66*
CC(=O)c1ccccc1NC(=O)c1ccc2c(c1)NC(=O)C(C)S2 (stereo not given)	-5	-16	-15	-90	-3	-29
CCSc1nnc(NC(=O)c2nc(S(=O)(=O)Cc3ccc(F)cc3)ncc2Cl)s1	99*	-2	-97*	nt	92*	-24
Cc1ccccc1-n1c(-c2ccco2)n[nH]c1=S	10	7	-10	-3	10	12
COc1ccccc1OCCn1cc(C(=O)O)c2ccccc21	63*	-25	-1	-3	17	29
Cc1ccccc1-c1ccc([C@@H]2[C@@H](CO)N3CCCCN(C(=O)c4cccnc4)C[C@@H]23)cc1	nt	nt	nt	-10	nt	1
COc1cc(C(=O)N/N=C/c2sccc2C)cc(OC)c1OC	17	13	-10	55*	52*	9
O=C(N/N=C/c1ccc2c(c1)OCO2)c1cccs1	-9	-32	-1	-116	-14	-52
CO[C@H]1CN(C)C(=O)c2ccc(NS(=O)(=O)c3ccc(Cl)cc3)cc2OC[C@@H](C)NC[C@@H]1C	nt	nt	nt	-6	nt	9
COc1ccc(N(C(=O)Cc2cccs2)C(C(=O)NC2CCCC2)c2ccncc2)cc1OC (stereo not given)	30	-13	14	-4	-3	3
Cc1noc(C)c1NC(=O)Nc1ccc2c(c1)C(=O)N([C@H](C)CO)C[C@@H](C)[C@@H](CN(C)S(=O)(=O)c1ccccc1)OCCCC[C@@H](C)O2	nt	nt	nt	12	nt	-3
